These results are taken from PubChem BioAssay AID588590 (National Center for Advancing Translational Sciences (NCATS), 2011).

About 4,000 (1%) of roughly 390,000 compounds were called active. About 7% were inconclusive and are not listed. The full list was thinned out, with actives kept by preference. Values without a mark were called inactive. Calls follow the shape of the dose curve; as a rule, active = well fitted inhibition curve with a large enough effect; inconclusive = small, poorly fitted or top-dose-only effect, or another doubt; inactive = no such curve, though single readings can be large or run the other way.
Potency is read from the fitted curve at half-maximal effect.

Sequence of DNA polymerase iota (Homo sapiens) (Q9UNA4 whole entry, looked up): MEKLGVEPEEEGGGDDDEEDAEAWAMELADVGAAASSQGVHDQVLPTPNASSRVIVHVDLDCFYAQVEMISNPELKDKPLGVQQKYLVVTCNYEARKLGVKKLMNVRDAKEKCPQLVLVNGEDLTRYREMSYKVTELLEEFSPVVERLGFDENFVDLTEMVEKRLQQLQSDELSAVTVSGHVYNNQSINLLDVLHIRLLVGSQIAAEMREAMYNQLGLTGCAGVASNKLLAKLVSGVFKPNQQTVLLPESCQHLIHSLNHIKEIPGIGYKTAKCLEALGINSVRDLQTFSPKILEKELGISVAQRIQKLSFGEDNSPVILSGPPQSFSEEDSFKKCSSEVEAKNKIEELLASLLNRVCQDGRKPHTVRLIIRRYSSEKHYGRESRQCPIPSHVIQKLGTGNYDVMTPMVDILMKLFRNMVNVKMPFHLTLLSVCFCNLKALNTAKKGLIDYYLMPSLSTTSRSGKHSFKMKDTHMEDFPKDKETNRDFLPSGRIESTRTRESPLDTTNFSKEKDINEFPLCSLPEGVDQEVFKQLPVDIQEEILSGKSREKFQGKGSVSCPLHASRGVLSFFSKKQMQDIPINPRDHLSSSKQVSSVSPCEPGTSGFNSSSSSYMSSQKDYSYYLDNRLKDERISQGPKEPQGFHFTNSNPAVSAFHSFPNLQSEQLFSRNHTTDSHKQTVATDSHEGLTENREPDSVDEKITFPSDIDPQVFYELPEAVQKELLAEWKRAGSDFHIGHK

This test concerns the target DNA polymerase iota (Homo sapiens) (UniProt Q9UNA4). The test is described as follows: qHTS for Inhibitors of Polymerase Iota. As to conditions: Pol iota fluorescent replication assay, 10 min; series mostly up to 115 µM; activity, negative = inhibition: at the top concentration. Put shortly:
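Pol iota at 10 nM preincubated 15 min with compounds at room temperature; reaction started with fluorescent substrate, 50 nM final. Fluorescence read kinetically at 0 and 10 min; buffer-only wells as negative control.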
For the compound `CC(=O)Nc1ccc(S(=O)(=O)Nc2ccc(-c3ccc4nnc(C)n4n3)cc2)cc1`, the “activity, negative = inhibition” value was 59.5%.

For the compound `Cc1ccc(CNC(=O)CSC2=Nc3ccccc3C3=NC(C)C(=O)N23)cc1` (stereo not drawn), the “activity, negative = inhibition” value was -0.464%. Take `COc1cccc(-c2nn(-c3ccccc3)cc2/C=C(\C#N)C(=O)NCCCn2ccnc2)c1`: the “activity, negative = inhibition” value was 196%.

As to `Cc1ccc(-n2c(=O)c3cccnc3n2CC(=O)NCc2ccc(F)cc2)cc1C`, the “activity, negative = inhibition” value was 22.8%.

As for `O=C(NNc1c2ccccc2nc2ccccc12)c1cc2ccccc2cc1O`, the Potency was 39.8 µM (active).

Turning to `CCn1cc(C(=O)N(C)Cc2ccccc2)c(=O)c2cc(S(=O)(=O)N3CCCCCC3)ccc21`, the “activity, negative = inhibition” value is 15.7%. `Cc1ccsc1-c1cc(C(=O)O)c2c(ccc3ccccc32)n1`: the “activity, negative = inhibition” value is 83.5%. `NNc1cccc(C=Cc2ccccc2)cc1=O`: the Potency was 25.1 µM (active). Take `Cc1nn2c3cc(N4CCOCC4)ccc3nc2c2ccccc12`: the “activity, negative = inhibition” value is 32.7%.

As for `O=C(CNC(=O)c1ccc2ccccc2c1)Nc1ncccc1O`, the “activity, negative = inhibition” value is 32%.

On to `CCc1ccc(NC(=O)c2sc3nc4c(cc3c2N)CN(CC)CC4)cc1`, for which the “activity, negative = inhibition” value was 7.62%. Same read-out and setting: under `Cc1ccc(Nc2c(-c3ccc(C)cc3)nc3cnccn23)cc1` stands 9.48%; under `Cn1c(=O)nc2n(-c3ccc(Br)cc3)c3cccc(Cl)c3cc-2c1=O`, 9.36%. Same read-out and setting: under `Cc1cccc(-n2c(SCC(N)=O)nc3c(oc4ccccc43)c2=O)c1` stands 36.3%; under `COc1cccc2c1cc1c(=O)n(CC(=O)N3CCN(c4cccc(Cl)c4)CC3)nc(C)n12`, -0.335%; under `CCOc1ccc(OCC)c(Nc2nc3ccccc3n3nnnc23)c1`, 31.1%. `Cc1cc(C)cc(OCC(=O)Nc2c(C(=O)c3ccccc3)oc3ccccc23)c1`: the “activity, negative = inhibition” value was 13.4%.

`c1ccc(Cn2nnc3c(N4CCCCC4)ncnc32)cc1`: the “activity, negative = inhibition” value was 47.3%. For the compound `COc1ccc(CNC(=O)Cc2coc3ccc(C(C)C)cc23)cc1`, the “activity, negative = inhibition” value is -11.3%. In the case of `O=C1CCCC(O)=C1N=Nc1ccc(S(=O)(=O)N2CCOCC2)cc1`, the Potency was 35.5 µM (active). Take `COc1ccc(CCN2C(=O)c3oc4cc(C)cc(C)c4c(=O)c3C2c2ccccc2F)cc1OC` (stereo not drawn): the “activity, negative = inhibition” value is 23.2%.

As to `COc1ccccc1CNc1nccn(-c2ccc(F)cc2)c1=O`, the “activity, negative = inhibition” value was 23%.

In the case of `OC[C@@H]1O[C@H](n2cnc3c(SCc4ccccc4)ncnc32)[C@H](O)[C@H]1O`, the “activity, negative = inhibition” value was 17.3%. Turning to `COc1ccc(-c2cc(C(F)(F)F)n3nc(-c4ccccc4)cc3n2)cc1OC`, the “activity, negative = inhibition” value was 3.5%. The same measure, in the same setting: under `CCOC(=O)c1c(S(=O)(=O)N2CCCC(C(=O)NCc3ccc(F)cc3)C2)c(C)n(CC)c1C` (stereo not drawn) stands 6.16%; under `Cc1cccc(-n2ncc(C(=O)N3CCN(c4ccc(Cl)cc4)CC3)c2C2CCN(C(=O)OC(C)(C)C)CC2)c1`, 16.7%.

For `O=[N+]([O-])c1ccc(COc2ccccc2CN2CCOCC2)cc1`, the “activity, negative = inhibition” value is 35.4%. Regarding `CC(=O)Nc1ccc(S(=O)(=O)NC2(C(F)(F)F)C(=O)NC(C)=C2C#N)cc1` (stereo not drawn), the Potency is 22.4 µM (active).

For the compound `CCOC(=O)c1[nH]c(C)c(CCC(=O)N2CCN(c3ccccc3)CC2)c1C`, the “activity, negative = inhibition” value is 17.9%.

For the compound `COc1cccc(NC(=O)CN2C(=O)c3ccccc3Sc3ncccc32)c1`, the “activity, negative = inhibition” value is 187%. In the case of `Cc1cc(-c2n[nH]c(=S)n2/N=C/c2ccco2)n[nH]1`, the Potency is 44.7 µM (active). `COC(=O)c1scc(-c2ccccc2)c1S(=O)(=O)Nc1ccccc1`: the “activity, negative = inhibition” value is 2.13%. Consider `CCC(=O)N1CCc2cc(Br)cc(S(=O)(=O)CCC(=O)N3CCN(c4ccc(F)cc4)CC3)c21`, for which the “activity, negative = inhibition” value was 15.6%. In the case of `COc1ccc(-c2oc3ncnc(NCCCO)c3c2-c2ccc(OC)cc2)cc1`, the “activity, negative = inhibition” value is 97.6%. On to `O=C(NCCc1ccccn1)c1ccc(COc2ccccc2)o1`, for which the “activity, negative = inhibition” value is 11.1%. In the case of `CCCC(=O)N1c2ccc(-c3csc(N)n3)cc2CC1C` (stereo not drawn), the “activity, negative = inhibition” value was -5.87%.

For `CCc1nc2cccnc2n1-c1ccc(C(=O)O)cc1`, the Potency is 25.1 µM (active).

For `CC1CCC2(CC1)N=C(c1ccccc1)C(=O)N2CC(=O)Nc1ccc(F)c(Cl)c1` (stereo not drawn), the “activity, negative = inhibition” value is 16.3%. Turning to `Cc1ccc(-c2nnc(Nc3ccc(C(=O)N(C)C)cc3)c3ccccc23)cc1S(N)(=O)=O`, the Potency entry was “inactive”. As for `Cc1ccc(C=O)cc1Cl`, the “activity, negative = inhibition” value was 27.8%. `COc1ccc2[nH]c(C(=O)N/N=C/c3cc(OC)c(OC)c(OC)c3)cc2c1`: the Potency is 17.8 µM (active). Take `CCCCc1nn2c(=O)cc(COC(=O)c3cccc(NC(=O)COc4ccccc4)c3)nc2s1`: the “activity, negative = inhibition” value was 16.1%.

Consider `CC(=O)N1CCCc2cc(S(=O)(=O)N3CCC(C(=O)NCc4ccc(F)cc4)CC3)ccc21`, for which the “activity, negative = inhibition” value was 25.4%.

As to `COc1ccc(/C=C/C(=O)OCC(=O)NC2CCCCCC2)cc1OC`, the Potency was 89.1 µM (active). As for `C=Cc1ccc(Cn2c(C(=O)OC)cc3sc(C)cc32)cc1`, the “activity, negative = inhibition” value was 30%. For `CCOC(=O)c1c(NC(=O)Cc2coc3ccc(CC)cc23)sc2c1CCC2`, the “activity, negative = inhibition” value was 20.1%.

Take `Cc1cccc2cc(CN(Cc3cccs3)C(=S)NCc3ccco3)c(=O)[nH]c12`: the “activity, negative = inhibition” value is 10.6%. For the compound `COc1ccc(/C=C/C(=O)c2cc(Br)ccc(=O)c2O)cc1`, the Potency is 2.51 µM (active). Consider `C=CCn1c(SCC(=O)NCCCO)nc2sc3c(c2c1=O)CCC3`, for which the “activity, negative = inhibition” value was 45.2%. On to `Oc1cc(O)c2c(c1)OC(c1ccc(O)c(O)c1)C(O)C2` (stereo not drawn), for which the Potency is 79.4 µM (active). Take `CCCc1cc(-c2n[nH]c(=S)n2CC)c2ccccc2n1`: the “activity, negative = inhibition” value is 3.81%. For `O=C(Nc1ccc(C(=O)O)cc1)/C(=C\c1ccccc1)NC(=O)c1ccc(Br)cc1`, the “activity, negative = inhibition” value was 17.3%. Turning to `O=C(Nc1ccccc1Cl)N1CCC(CN2CCCCC2)CC1`, the “activity, negative = inhibition” value was -15.7%.
